Results reported in publication PMC5540273 (PLoS ONE, 2017).

Experiments:
Conditions in all cases: concentration: 1 μM, replicates: in singlicate; n = 1
[1] = system: RPS6KA5(Kin.Dom.2-C-terminal)
[2] = system: T1, RSK1(Kin.Dom.1-N-terminal)
T1 construct: gene RPS6KA1

[3] = system: T2, RSK1(Kin.Dom.2-C-terminal)
T2 construct: gene RPS6KA1

[4] = system: T3, RSK2(Kin.Dom.1-N-terminal)
T3 construct: gene RPS6KA3

[5] = system: T4, RSK2(Kin.Dom.2-C-terminal)
T4 construct: gene RPS6KA3

[6] = system: T5, RSK3(Kin.Dom.1-N-terminal)
T5 construct: gene RPS6KA2

[7] = system: T6, RSK3(Kin.Dom.2-C-terminal)
T6 construct: gene RPS6KA2

[8] = system: T7, RSK4(Kin.Dom.1-N-terminal)
T7 construct: gene RPS6KA6

[9] = system: T8, RSK4(Kin.Dom.2-C-terminal)
T8 construct: gene RPS6KA6

S6K1 = system: S6K1
SBK1 = system: SBK1
SGK2 = system: SGK2
SGK3 = system: SGK3
SGK = system: SGK
SIK2 = system: SIK2
SIK = system: SIK
SLK = system: SLK
SNARK = system: T9, SNARK
T9 construct: gene NUAK2

SNRK = system: SNRK
SRC = system: SRC
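Note: KINOMEscan kinase panel screen.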

SMILES | %Inh [1] | %Inh [2] | %Inh [3] | %Inh [4] | %Inh [5] | %Inh [6] | %Inh [7] | %Inh [8] | %Inh [9] | %Inh (S6K1) | %Inh (SBK1) | %Inh (SGK2) | %Inh (SGK3) | %Inh (SGK) | %Inh (SIK2) | %Inh (SIK) | %Inh (SLK) | %Inh (SNARK) | %Inh (SNRK) | %Inh (SRC)
O=C(NCCCN1CCCC1=O)c1cnc(NCc2cc(Cl)ccc2Cl)nc1NC1CCNCC1 | 0% | 100% | 5% | 0% | 0% | 39% | 8% | 0% | 17% | 26% | 0% | 0% | 0% | 0% | 0% | 7% | 14% | 0% | 0% | 0%
CCc1nc(-c2cccc(C)c2)c(-c2ccnc(NC(=O)c3ccccc3)c2)s1 | 1% | 0% | 53% | 0% | 39% | 0% | 5% |  | 46% | 0% | 5% | 17% | 0% | 13% | 0% | 25% | 0% | 0% | 19% | 5%
Nc1nc(-c2ccccn2)c(-c2ccnc3ccccc23)s1 [GW548057] | 33% | 5% | 39% | 0% | 9% | 0% | 1% | 0% | 76% | 0% | 0% | 0% | 6% | 0% | 0% | 0% | 7% | 0% | 0% | 12%
Nc1nc(-c2ccc3c(N)n[nH]c3c2)cc(N2CCCCC2)n1 [GSK2228768] | 0% | 0% | 0% | 0% | 0% | 15% | 0% | 0% | 0% | 0% | 3% | 0% | 0% | 0% | 0% | 0% | 5% | 0% | 0% | 15%
O=C(CCO)NCCn1ccc2ncnc(Nc3ccc(Oc4cccc(C(F)(F)F)c4)c(Cl)c3)c21 | 0% | 0% | 0% | 0% | 0% | 3% | 4% | 0% | 0% | 0% | 0% | 0% | 0% | 0% | 16% | 10% | 37% | 0% | 0% | 0%
C[C@@H]1CCN(C(=O)CO)C[C@@H]1N(C)c1ncnc2[nH]ccc12 | 13% | 0% | 4% | 0% | 0% | 0% | 23% | 0% | 30% | 1% | 0% | 0% | 1% | 0% | 0% | 10% | 0% | 10% | 3% | 6%
CC(=O)Nc1n[nH]c2ncc(-c3ccccc3)cc12 [SB-548492] | 0% | 1% | 100% | 20% | 0% | 41% | 0% | 36% | 12% | 50% | 4% | 9% | 14% | 20% | 12% | 14% | 20% | 3% | 1% | 0%
Cl.c1ccc(Cn2ccc3cc(Nc4ncnc5ccccc45)ccc32)cc1 [GW275568] | 39% | 41% | 23% | 0% | 34% | 2% | 4% | 0% | 26% | 0% | 0% | 0% | 46% | 0% | 2% | 0% | 32% | 35% | 14% | 4%
C[C@H]1CC[C@@H](C(=O)Nc2ccccc2)CN1c1cc(-c2ccc3c(N)n[nH]c3c2)nc(N)n1 [GSK2283293] | 0% | 18% | 8% | 0% | 21% | 0% | 9% | 0% | 23% | 0% | 9% | 0% | 7% | 0% | 0% | 0% | 0% | 7% | 0% | 0%
OCCOCCn1ccc2ncnc(Nc3ccc(Oc4cccc(Cl)c4)c(Cl)c3)c21 | 0% | 0% | 0% | 0% | 0% | 3% | 4% | 0% | 2% | 0% | 0% | 0% | 0% | 0% | 0% | 0% | 39% | 0% | 0% | 0%
FC(F)(F)c1ccc(-c2cc(-c3c[nH]nc3-c3ccccn3)ccn2)cc1 [GW599550] | 15% | 20% | 7% | 0% | 2% | 12% | 5% | 0% | 42% | 2% | 8% | 9% | 12% | 0% | 0% | 0% | 23% | 10% | 100% | 3%
CC(C)(C)c1ccc(-n2cnc3c(N)ncnc32)cc1 [SKF-97263] | 0% | 0% | 16% | 0% | 28% | 8% | 0% | 15% | 0% | 10% | 11% | 0% | 15% | 2% | 7% | 0% | 13% | 18% | 0% | 1%
Fc1ccc(Nc2nccc(-c3c(-c4ccc(Cl)cc4)nn4ncccc34)n2)cc1F [GW829058] | 18% | 27% | 10% | 31% | 42% | 6% | 0% | 30% | 0% | 4% | 43% | 17% | 3% | 18% | 0% | 0% | 6% | 0% | 0% | 14%
Cc1ccc(O)cc1Nc1cc(C(F)(F)F)nc2ccc(-c3ccncc3)cc12 [GW630823] | 9% | 0% | 0% | 0% | 0% | 0% | 5% | 4% | 14% | 0% | 0% | 3% | 0% | 14% | 11% | 4% | 26% | 0% | 0% | 18%
CNc1nccc(-c2c(-c3ccc(F)cc3)ncn2CCCN2CCOCC2)n1 [SB-222516] | 17% | 5% | 0% | 9% | 55% | 3% | 0% | 7% | 87% | 2% | 0% | 15% | 44% | 10% | 0% | 12% | 5% | 24% | 18% | 0%
FC(F)(F)c1ccc(-c2nn3ncccc3c2-c2ccnc(Nc3cccc(C(F)(F)F)c3)n2)cc1 [GW828205] | 3% | 12% | 0% | 0% | 6% | 0% | 0% | 0% | 3% | 0% | 0% | 0% | 18% | 0% | 0% | 47% | 21% | 0% | 0% | 0%
